LmPK inhibitor: qHTS Assay for Inhibitors of Leishmania Mexicana Pyruvate Kinase (LmPK); Q27686; purified LmPK, Kinase-Glo ATP luminescence, 1 h; Potency, µM (series often up to 57.5 µM), for inactives: top-dose activity change, negative = inhibition, usual class: inhibitors; 290,000 tested, 0.37% active; AID 1721, 2009; also: potency is read from the fitted curve at half-maximal effect; % is scaled to controls: 0 for no effect and ±100 for the full control effect
Target sequence (Q27686 whole entry, looked up): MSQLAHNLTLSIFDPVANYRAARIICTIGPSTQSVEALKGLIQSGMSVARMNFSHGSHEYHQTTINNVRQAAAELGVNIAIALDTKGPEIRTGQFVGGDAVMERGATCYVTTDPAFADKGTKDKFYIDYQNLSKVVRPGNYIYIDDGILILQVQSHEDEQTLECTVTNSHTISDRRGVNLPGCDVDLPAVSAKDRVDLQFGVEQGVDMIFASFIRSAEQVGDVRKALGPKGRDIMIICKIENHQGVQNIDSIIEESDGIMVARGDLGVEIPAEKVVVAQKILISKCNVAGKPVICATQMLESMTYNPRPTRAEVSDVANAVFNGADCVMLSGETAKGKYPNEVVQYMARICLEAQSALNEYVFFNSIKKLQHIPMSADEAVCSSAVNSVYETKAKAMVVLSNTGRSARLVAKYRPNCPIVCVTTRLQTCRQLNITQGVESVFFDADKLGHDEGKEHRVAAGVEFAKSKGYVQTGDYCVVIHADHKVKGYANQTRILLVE
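Purified LmPK (0.1 nM) with 0.5 mM PEP and 0.1 mM ADP in imidazole buffer pH 7.2 with MgCl2/KCl, 1 h at room temperature. ATP formed was read by luciferase luminescence and normalized to no-enzyme and uninhibited controls.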
RE007 growth inh: qHTS Assay for Inhibitors of the HIV-1 protein Vpr; S. pombe RE007 Vpr strain, BacTiter-Glo ATP luminescence, 24 h; Potency, µM (top dose mostly 92.2 µM), without a hit: at the highest dose activity change, negative = less growth, actives largely listed as inhibitors; 360,000 tested, 0.21% active; active = well fitted falling curve with a large enough effect; inconclusive = small, poorly fitted or top-dose-only effect; inactive = no such curve, though single readings can be large or run the other way; also: potency is read from the fitted curve at half-maximal effect; % is scaled to controls: 0 for no effect and ±100 for the full control effect; nearly all actives have a fitted effect of over 50% in size
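Fission yeast strain RE007, carrying one chromosomally integrated HIV-1 vpr copy, was seeded at OD 0.01 in PMG+AL medium with 23 nL pinned compound. After 24 h at 30 °C and 99% humidity, viability was read by BacTiter-Glo luminescence.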
CHX counter-1: Cycloheximide Counterscreen for Small Molecule Inhibitors of Shiga Toxin | cell reporter, cycloheximide protein synthesis inhibition counterscreen | 300,000 tested, 12% active | max response, %; in the data active = max response mostly above about 13%, no sharp cut-off; inactive = mostly below about 14%; also: read at 38.3 µM for the half of the compounds with a filed dose; 0% is about no effect
TbPYK inhibitor: qHTS of Trypanosoma Brucei Inhibitors; pyruvate kinase (Trypanosoma brucei), Q57TT1; TbPYK enzyme, Kinase-Glo Plus ATP luminescence, 45 min; Potency, µM (top dose mostly 76.8 µM), for inactives: top-dose activity, negative = inhibition, most hits filed as inhibitors; 410,000 tested, 0.12% active; AID 624173, 2012; also: potency is read from the fitted curve at half-maximal effect; % is scaled to controls: 0 for no effect and ±100 for the full control effect; nearly all actives have a fitted effect of over 50% in size
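Enzyme and substrate buffer are dispensed first and compound is pin-transferred. ADP at 130 uM final then starts the reaction, which runs 45 min at room temperature. Detection reagent is added for 10 min before luminescence is imaged.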
Giardia FBPA inh: qHTS Assay for Inhibitors of Fructose-1,6-bisphosphate Aldolase from Giardia Lamblia; AID 2451, 2010; Potency, µM (top dose mostly 59.6 µM), inactives show top-dose activity, negative = inhibition, usual class: inhibitors; A8B2U2; purified Giardia FBPA; 290,000 tested, 0.71% active; also: potency is read from the fitted curve at half-maximal effect; % is scaled to controls: 0 for no effect and ±100 for the full control effect; nearly all actives have a fitted effect of over 55% in size
Target sequence (A8B2U2 whole entry, looked up): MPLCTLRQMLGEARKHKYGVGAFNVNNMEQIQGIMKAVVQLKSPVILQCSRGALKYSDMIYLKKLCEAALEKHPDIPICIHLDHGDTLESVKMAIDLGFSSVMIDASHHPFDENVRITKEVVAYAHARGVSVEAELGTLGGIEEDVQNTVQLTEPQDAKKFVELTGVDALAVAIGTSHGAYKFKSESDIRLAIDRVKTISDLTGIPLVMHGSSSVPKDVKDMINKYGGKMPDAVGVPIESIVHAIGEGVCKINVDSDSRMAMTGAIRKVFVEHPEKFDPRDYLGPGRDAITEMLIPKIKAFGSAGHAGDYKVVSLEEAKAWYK
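Giardia FBPA (40 nM reagent) was preincubated 10 min at RT with compound (up to 57.5 uM final), then substrate plus GAPDH/TPI/NAD/arsenate coupling system with diaphorase/resazurin was added; resorufin fluorescence (525/598 nm) was read after 20 min.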
Shiga toxin inh: A qHTS for Small Molecule Inhibitors of Shiga Toxin. 290,000 tested, 9.2% active. inhibition, % at 38.7 µM. Vero cells, Shiga toxin protein synthesis inhibition reporter; in the data active = inhibition mostly above about 28%, no sharp cut-off; inactive = mostly below about 43%; also: 0% is about no effect
CHX counter-2: Cycloheximide Counterscreen for Small Molecule Inhibitors of Shiga Toxin (Confirmatory) | Potency, µM (top dose mostly 38.3 µM), for the others: at the highest dose activity (activation), most hits filed as activators | AID 2318, 2010 | shares compounds with Shiga toxin inh | 510 tested, 3% active | Cycloheximide counterscreen, protein synthesis reporter, Shiga toxin assay; calls by dose curve; also: potency is read from the fitted curve at half-maximal effect; 0% is about no effect
Starred values were filed as active, the others as inactive; ? = inconclusive; . = no result shown; + = active, no number; [ ] = dose if it differs, or a comment. The entries come from a sample that favours hits as a whole. Unless noted, calls follow the shape of the dose curve; as a rule, active = well fitted curve in the direction sought with a large enough effect; inconclusive = small, poorly fitted or top-dose-only effect, or another doubt; inactive = no such curve, though single readings can be large; an effect the other way counts as inactive or inconclusive.

SMILES	LmPK inhibitor	RE007 growth inh	CHX counter-1	TbPYK inhibitor	Giardia FBPA inh	Shiga toxin inh	CHX counter-2
CCN=C1S/C(=C\c2cn(CC)c3ccccc23)C(=O)N1CC	-2.2%	-8.6%	-2.4	-0.3%	-0.6%	13.5	.
COc1cccc(-c2ccc3c(N)c(C(=O)NCc4ccc(Cl)cc4)sc3n2)c1	.	.	.	-4.2%	.	.	.
CC(=O)N/C(=C\c1ccccc1)C(=O)Nc1ccccc1C	-0.5%	-10.8%	8.5	0.9%	-0.7%	51.6*	2.0%
Cc1cc(N2CCCC2)nc2ccccc12	2.2%	4.1%	0.8	1.1%	7.4%	-3.3	.
Nc1cc(N)nc(SCC(=O)Nc2ccc(Br)cc2Cl)n1	2.0%	?	13.7	-28.0%	-0.2%	48.0*	?
O=Cc1cn(Cc2ccc(Br)cc2)c2ccccc12	1.0%	18.5%	0.4	-0.2%	-2.4%	3.3	.
COc1ccc(C(C)C(=O)c2ccc(O)cc2O)cc1 (stereo unspecified)	.	.	.	.	8.5%	.	.
Cc1csc2ncc(C(=O)Nc3ccon3)c(=O)n12	-5.6%	-5.2%	0.7	-5.7%	2.1%	9.3	.
CCC(=O)N1CCc2cc(S(=O)(=O)NC(C(=O)N3CCN(c4ccc(F)cc4)CC3)C(C)C)ccc21 (stereo unspecified)	0.3%	-14.7%	-3.3	3.9%	25.7%	16.7*	-3.3%
Cn1nccc1C(=O)Nc1sc2c(c1C#N)CCCC2	1.4%	-7.9%	16.2	-4.0%	.	16.4*	?
COc1ccccc1-n1cnnc1SCC(=O)Nc1ccccc1	1.0%	-18.1%	0.7	2.7%	4.0%	62.0*	6.3%
Cc1ncc(CO)c(/C=N/NC(=O)c2ccoc2C)c1O	.	-0.6%	.	-2.3%	.	.	.
CCOc1ccc(CCNC(=O)c2ccc3nc(CC)c(CC)nc3c2)cc1	-5.3%	5.7%	-0.3	1.5%	7.6%	15.0	.
Cc1ccc(-c2csc(NC(=O)c3ccc(C)o3)n2)cc1	2.5%	?	9.0	-4.7%	-5.0%	71.3*	0.9%
Cc1cc2n(n1)SC(Nc1cc(Cl)ccc1Cl)N2 (stereo unspecified)	6.5%	0.3%	17.4	-9.0%	?	35.1*	0.5%
CCOc1cc(CNC(=O)Cn2ncn3c(cc4cc(F)ccc43)c2=O)cc(OCC)c1OCC	.	.	.	3.1%	.	.	.
Cc1cccn2c(=O)c3cc(C#N)c(=O)n(-c4nnc(SCc5ccccc5F)s4)c3nc12	.	.	.	4.8%	.	.	.
Cc1cc(C)c2c(n1)SCC(=O)N2CC(=O)Nc1ccc(C)c(C)c1	0.2%	-5.2%	-1.1	4.3%	4.3%	16.2*	0.5%
CN1CCN(C(=O)C2CCN(c3ncc(C(F)(F)F)cc3Cl)CC2)CC1	0.6%	1.2%	-4.7	-2.8%	1.7%	-14.9	.
COc1ccc2nc(SCC(=O)Nc3ccc4c(c3)CCC4)[nH]c2c1	-4.0%	1.9%	5.4	1.5%	-2.5%	41.6*	-0.3%
CC(=O)OCCN1c2ccccc2Sc2cnccc21	.	-19.1%	.	-3.4%	.	.	.
COc1ccccc1C1Nc2ccccc2NC2=C1C(=O)CC(C)(C)C2 (stereo unspecified)	-3.2%	5.0%	1.9	-7.9%	7.1%	2.4	.
COc1cccc(-c2nnc3n2N=C(c2ccccc2OC)CS3)c1	.	.	2.1	.	-15.1%	-6.5	.
CC(=O)N1CCc2cc(Br)cc(S(=O)(=O)N3CCC(C(=O)Nc4ccc(C(C)C)cc4)CC3)c21	.	.	.	2.4%	.	.	.
CCN1C(=O)/C(=C/c2ccc(OC)c(OC)c2)N=C1SCC(=O)NCc1ccco1	9.3%	-11.3%	1.1	-1.6%	-0.9%	25.5*	3.1%
SMILES	LmPK inhibitor	RE007 growth inh	CHX counter-1	TbPYK inhibitor	Giardia FBPA inh	Shiga toxin inh	CHX counter-2
CSc1nc(-c2ccccc2)nn1S(=O)(=O)c1ccc(Cl)cc1	7.2%	16.9%	-2.3	-22.0%	-1.3%	-4.3	.
COc1ccc(CCNc2ncnc3c2c(-c2ccccc2)cn3-c2cccc(Cl)c2)cc1OC	.	.	.	4.2%	.	.	.
CCOC(=O)C1(CCCc2ccccc2)CCN(C(=O)CCn2cncn2)CC1	-4.9%	6.4%	7.8	-6.1%	-1.5%	39.3*	2.6%
Cc1cccc(Cn2cc(SCC(=O)Nc3nccs3)c3ccccc32)c1	-0.8%	0.0%	8.3	-4.6%	-1.2%	22.7*	?
Cc1ccccc1OCCCN1C(=O)C(=O)c2cccc(C)c21	0.5%	?	6.2	0.9%	-28.1%	27.9*	-1.4%
CC1(C)OC(=O)C(=NNc2ccccc2)C(=O)O1	-4.8%	-6.2%	8.4	4.2%	-4.7%	35.8*	2.1%
O=C(c1cccnc1)c1cc2ccccc2[nH]1	-3.7%	-10.0%	2.7	2.5%	-0.5%	+	5.5%
CCCCC(=O)Nc1ccc(NC(=O)C2CC2)nc1	-1.4%	12.3%	8.7	2.5%	-0.4%	40.5*	-0.3%
COCCOC(=O)c1c(C)oc2ccc(OC(=O)c3ccco3)cc12	2.6%	-9.3%	12.5	-3.6%	0.6%	+	5.0%
O=C(COc1ccc(Br)cc1)NCCNC(=O)c1ccccn1	-8.5%	-12.9%	1.4	6.5%	1.6%	-9.3	.
COC(=O)[C@@]1(Cc2ccc(F)cc2)[C@H]2c3cc(C(=O)N4CCCC4)n(CCc4ccc(O)c(O)c4)c3C[C@H]2CN1C(=O)c1ccccc1	-1.5%	.	6.9	.	-29.6%	52.5*	0.7%
CC(=O)Nc1ccc(NC(=O)COC(=O)c2c3c(nc4ccccc24)CCN(Cc2ccccc2)C3)cc1	-3.6%	1.1%	0.7	-7.0%	-5.5%	22.0*	-3.5%
O=C(NCC1CCCO1)Nc1ccc2c(c1)OCO2 (stereo unspecified)	1.3%	2.1%	7.5	-7.0%	-3.0%	43.1*	?
O=C(NCc1ccc2c(c1)OCO2)c1ccc2c(c1)N(Cc1cccc(Cl)c1)C(=O)c1ccccc1S2=O (stereo unspecified)	.	.	.	-4.5%	.	.	.
O=c1c2ccccc2nc(SCc2cccc(F)c2)n1Cc1ccco1	-4.7%	-7.7%	1.3	-11.4%	5.2%	56.5*	1.9%
COc1ccc(OC)c(S(=O)(=O)NCCc2sc(-c3cccnc3)nc2C)c1	.	.	.	5.6%	.	.	.
COC(=O)c1ccc(COc2ccc(C3C4=C(CCCC4=O)Nc4onc(C)c43)cc2)cc1 (stereo unspecified)	6.4%	2.1%	6.6	-10.8%	-0.6%	47.0*	?
O=C(/C=C/c1ccccc1[N+](=O)[O-])Nc1ccc(S(=O)(=O)Nc2ncccn2)cc1	0.8%	-21.4%	0.6	1.0%	-29.3%	3.4	.
NS(=O)(=O)c1ccc(CCNC(=O)c2ccc(NC3=NC4CS(=O)(=O)CC4S3)cc2)cc1 (stereo unspecified)	-1.8%	5.9%	-3.6	-5.6%	-24.8%	114.1*	-1.0%
COC(=O)C(O)(c1ccc(N(C)S(=O)(=O)c2ccccc2)cc1)C(F)(F)F (stereo unspecified)	0.9%	1.5%	12.9	3.4%	-3.8%	84.4*	?

From PubChem
